# Experimental data as given in PubChem BioAssay AID488849 (National Center for Advancing Translational Sciences (NCATS), 2010).
# “And” between values parts separate entries of the source, which are not always exact repeats. Equal values may be shown once. Records with an inconclusive call do not appear. The source made the active and inactive calls. Calls come from the whole dose curve; as a rule, active = well fitted activation curve with a large enough effect; inconclusive = small, poorly fitted or top-dose-only effect; inactive = flat fitted curve, though single readings scatter.
# Biological target: Lysosomal acid glucosylceramidase (Homo sapiens) (UniProt P04062)
# Sequence (P04062 whole entry, looked up): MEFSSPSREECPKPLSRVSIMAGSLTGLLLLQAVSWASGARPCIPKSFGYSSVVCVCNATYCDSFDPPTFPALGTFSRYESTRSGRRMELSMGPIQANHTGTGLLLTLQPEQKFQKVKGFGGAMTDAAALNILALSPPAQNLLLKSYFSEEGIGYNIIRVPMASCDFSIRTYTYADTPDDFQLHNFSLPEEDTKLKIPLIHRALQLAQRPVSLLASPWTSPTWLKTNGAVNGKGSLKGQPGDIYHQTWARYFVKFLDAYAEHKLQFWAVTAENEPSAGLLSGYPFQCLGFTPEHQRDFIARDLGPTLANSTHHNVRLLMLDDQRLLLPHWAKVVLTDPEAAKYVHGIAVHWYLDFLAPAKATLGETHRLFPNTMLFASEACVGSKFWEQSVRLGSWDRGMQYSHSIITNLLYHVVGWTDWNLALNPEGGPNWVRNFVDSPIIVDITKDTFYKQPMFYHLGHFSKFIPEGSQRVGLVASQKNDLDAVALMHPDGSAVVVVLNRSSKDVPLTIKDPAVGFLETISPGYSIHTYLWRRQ
# Assay: qHTS Assay for Inhibitors and Activators of N370S glucocerebrosidase as a Potential Chaperone Treatment of Gaucher Disease: Activity in Non-Mutant Spleen Confirmation for Probe SAR
# Settings: human spleen homogenate, 4-MU-beta-glucoside fluorescence; series mostly up to 57.5 µM
# Text: NIH Chemical Genomics Center [NCGC] NIH Molecular Libraries Probe Production Centers Network [MLPCN] MLPCN Grant: MH086442-01 Assay Submitter (PI): Wei Zheng Glucocerebrosidase (GC) catalyzes the hydrolysis of beta-glucocerebroside to glucose and ceramide in lysosomes. Mutations in the glucocerebrosidase gene result in Gaucher disease, an autosomal recessive lysosomal storage disorder. Many of the mutations encountered in patients with Gaucher disease are missense alterations that may cause misfolding, decreased stability and/or mistrafficking of this lysosomal protein. […] These inhibitors include iminosugar analogs and three non-iminosugar inhibitors identified from a previous HTS of 62,000 compounds with the wild type recombinant enzyme. However, the enhancement of enzyme activity by the chaperone action of an enzyme inhibitor must be balanced against the direct inhibition of the enzyme. An enzyme activator could also function as a chaperone by binding to the enzyme and helping to correct its misfolding and mistrafficking. While activators for GC have not yet been identified, they may have better therapeutic potential than inhibitors. Therefore the discovery and development of chemical activators may provide a new strategy for the chaperone therapy. We have optimized a new assay using N370S mutant GC derived from the spleen of a Gaucher patient. […] In addition, the MLPCN compound library has expanded, which increases the chance of finding new and better probes. This confirmation assay tests for compound activity in spleen homogenate containing wildtype enzyme.
# NCGC Assay Protocol Summary: This is a fluorogenic enzyme assay with 4-methylumbelliferyl-beta-D-glucopyranoside as the substrate and wildtype glucocerebrosidase from human spleen homogenate as the enzyme preparation. Upon the hydrolysis of this fluorogenic substrate, the resulting product, […] which can be detected by a standard fluorescence plate reader. Data were normalized to the controls for basal activity (without enzyme) and 100% activity (with enzyme). The AC50 values were determined from concentration-response data modeled with the standard Hill equation. Assay buffer: 50 mM citric acid (titrated with potassium phosphate to pH 5.0), 100 mM potassium chloride, 10 mM sodium chloride, 1 mM magnesium chloride, 0.01% Tween-20. 1536-well assay protocol: (1) Add 2 ul/well of spleen homogenate (27 ug final) (2) Add 23 nL compounds in DMSO solution. The final titration was 0.5 nM to 58 uM. (3) Add 2 ul of substrate (1 mM final) (4) Incubate at 37C for 40 min. (5) Add 2 ul stop solution (1M NaOH and 1M Glycine mixture, pH 10) (6) Detect the assay plate in a ViewLux plate reader (PerkinElmer) with Ex=365 nm and Em=440nm. Keywords: Glucocerebrosidase, beta-glucosidase, Gaucher Disease, pharmacological chaperone, chaperone therapy, high throughput screening, glucocerebrosidase inhibitor, MLSMR, MLSCN, NIH Roadmap, qHTS and NCGC
row,SMILES,Potency
1,Cc1cc(C)n2ncc(C(=O)Nc3ccc(S(C)(=O)=O)cc3)c2n1,inactive
2,Cc1cc(C)n2ncc(C(=O)NC(C)C)c2n1,inactive
3,O=C(Nc1ccccc1Sc1ccccc1)c1cnn2c1NC(=C1CC1)C=C2C(F)F,4.61 µM (active)
4,Cc1cccc(NC(=O)c2cnn3c(C)cc(C)nc23)c1,8.19 µM (active)
5,Cc1cc(C)n2ncc(C(=O)Nc3cccc(C#N)c3)c2n1,inactive
6,Cc1cc(C)n2ncc(C(=O)Nc3ccc(C)c(C)c3)c2n1,4.11 µM (active)
7,CNC(=O)c1cnn2c(C)cc(C)nc12,inactive
8,Cc1cc(C)n2ncc(C(=O)Nc3ccc(C(F)(F)F)cc3)c2n1,1.46 µM (active)
9,Cc1cc(C)n2ncc(C(=O)Nc3ccc(Br)cc3)c2n1,2.06 µM (active)
10,Cc1cc(C)n2ncc(C(=O)Nc3ccc4c(c3)OCO4)c2n1,13 µM (active)
11,Cc1cc(C)n2ncc(C(=O)NC3CCC(C(C)(C)C)CC3)c2n1 (stereo not drawn),11.6 µM (active) and 2.06 µM (active)
12,COc1ccc(NC(=O)c2cnn3c(C)cc(C)nc23)cc1OC,inactive
13,COc1ccc(NC(=O)c2cnn3c(C)cc(C)nc23)cc1,20.6 µM (active)
14,CC(=O)Nc1ccccc1NC(=O)c1cnn2c(C)cc(C)nc12,inactive
15,Cc1cc(C)n2ncc(C(=O)N3CCCC3)c2n1,inactive
16,Cc1cc(C)n2ncc(C(=O)Nc3ccc4c(c3)CCC4)c2n1,2.91 µM (active)
17,Cc1cc(C)n2ncc(C(=O)Nc3ccc4c(c3)OCCO4)c2n1,13 µM (active)
18,Cc1ccc(NC(=O)c2cnn3c(C)cc(C)nc23)c(C)c1,8.19 µM (active)
19,C#Cc1ccc(NC(=O)c2cnn3c(C)cc(C)nc23)cc1,0.41 µM (active)
20,CCc1ccc(NC(=O)c2cnn3c(C)cc(C)nc23)cc1,2.91 µM (active)
21,Cc1ccc(NC(=O)c2cnn3c(C)cc(C)nc23)cc1,3.26 µM (active)
22,Cc1cc(C)n2ncc(C(=O)Nc3ccncc3)c2n1,inactive
23,CC(=O)Nc1ccc(NC(=O)c2cnn3c(C)cc(C)nc23)cc1,inactive
